Laboratory results published in PubChem BioAssay (NCATS).
Inconclusive results are not listed. Where a call stands in place of a potency, no number is given. The source made the active and inactive calls. The call rests on the fitted dose curve; in most records, active means well fitted cell-killing curve with a large enough effect; inconclusive means small, poorly fitted or top-dose-only effect; inactive means flat fitted curve, though single readings scatter.

Test: qHTS of pediatric cancer cell lines to identify multiple opportunities for drug repurposing: Primary screen for Rh18 cells (AID 1347102); further: nearly all actives have a fitted effect of over 65% in size
Settings: Rh18 rhabdomyosarcoma viability, CellTiter-Glo luminescence, 48 h; series mostly up to 46 µM
Source text: Drug repurposing or repositioning has been offered as a strategy for drug development in oncology programs. This approach has special potential for childhood cancers and other rare or orphan diseases, where the expected return on new drug development has been a disincentive to pharmaceuticals.
In this project we exploit the poly-pharmacology of drugs to discover new indications via phenotypic screening of a panel of 19 well-characterized cell lines derived from solid tumors seen in children and adolescents. The goal is to identify approved drugs with previously unrecognized anticancer properties that has the potential to reveal new mechanisms and biological processes involved in carcinogenesis or drug resistance. We employed a titration-based paradigm (quantitative high-throughput screening or qHTS), where all compounds were tested at multiple concentrations for their effect on cell viability. Concentration-response curves (CRCs) were derived directly from the primary screen, and both potency and efficacy values were used to identify compounds with robust bioactivity profiles. We screened the NIH Chemical Genomics Center (NCGC) Pharmaceutical Collection (NPC) and Mechanism Interrogation Plate (MIPE) small molecule collections of approved and investigational compounds against these cell lines; and measured metabolically active cells after 48 hours of compound treatment as a proxy for cell viability.
Assay Submitter: Nathalia J. Martinez, National Center for Advancing Translational Sciences, National Institutes of Health, Rockville, MD, USA; email: natalia.martinez@nih.gov
[1] Shen, M et al. Quantitative high-throughput phenotypic screening of pediatric cancer cell lines identifies multiple opportunities for drug repurposing. Oncotarget 2017 Dec 19;9(4):4758-4772. PMID 29435139.
The cells were obtained from University of North Carolina (UNC), Pediatric Preclinical Testing Program (PPT), and Coriell Institute (CI).
qHTS cell viability assay:
Cells were assayed in growth media at a density of 500-1,000 cells/well. Five microliters of cells were dispensed into 1,536-well, white, solid-bottom, TC-treated plates (Greiner Bio One) using a multidrop dispenser and incubated at 37 degrees C, 5% CO2, under a humidified atmosphere for 5 hours. Twenty-three nanoliters of compounds and controls (neutral control DMSO or positive control bortezomib at final concentration of 2.3 µM) were subsequently transferred by Kalypsys pintool. For primary screens, the MIPE collection was tested at 11-point dilutions (final concentrations range from 0.78 nM to 46 µM) and the NPC collection at 8-point dilutions (final concentrations range from 0.59 nM to 46 µM). Compounds tested in follow-up screens were assayed at 11-point dilutions. Cells were incubated for 48 hours, followed by addition of 3 µL of CellTiter-Glo (Promega). After a 15 min incubation at room temperature, samples were analyzed for luminescence intensity using a ViewLux High-throughput CCD imager equipped with clear filters.
Potency means the concentration at half of the fitted maximal effect.

SMILES	Potency
Cc1cc([C@@H](C)Nc2ccccc2C(=O)O)c2nc(N3CCOCC3)cc(=O)n2c1	12.1 µM (active)
CCc1ccc(CCOc2ccc(CC3SC(=O)NC3=O)cc2)nc1 (stereo not given)	inactive
OC[C@H](Cc1ccccc1)Nc1nc(Oc2ccc3c(c2)CCC3)nc2c1ncn2Cc1ccc(-c2ccccc2)cc1	inactive
CC(C)OC(=O)C1=CN(C(=O)c2ccc(F)c(F)c2)CC(C)(C)c2c1[nH]c1ccccc21	inactive
c1ccc([C@H]2CN3CCSC3=N2)cc1	inactive
CC[C@@H](C)[C@H](NC(=O)[C@H](CC1CCCCC1)NC(=O)c1ccno1)C(=O)N1CCC2(CCc3ccccc32)CC1	inactive
N#Cc1ccc(C(c2ccc(C#N)cc2)n2cncn2)cc1	inactive
Cc1c(CN2CCN(C(=O)C(C)C)CC2)sc2c(N3CCOCC3)nc(-c3cnc(N)nc3)nc12	0.264 µM (active)
Fc1ccc(Cl)cc1-c1nc(Nc2ccncc2)c2nccnc2n1	inactive
CN(C(=O)c1ccc(F)cc1C(F)(F)F)C1CCN(c2nnc(-c3ccnn3C)c3ccccc23)CC1	inactive
CNC(=O)c1ccccc1Sc1ccc2c(/C=C/c3ccccn3)n[nH]c2c1	10.6 µM (active)
NC(=O)c1ccc(I)c([N+](=O)[O-])c1	inactive
COc1ccccc1-c1cccc(-c2c(O)c3cc(C#N)c(Cl)cc3[nH]c2=O)c1	inactive
Cc1c(C)c2c(c(C)c1O)CCC(C)(COc1ccc(CC3SC(=O)NC3=O)cc1)O2 (stereo not given)	inactive
CCC(C)N(C)C(=O)c1cc2ccccc2c(-c2ccccc2Cl)n1 (stereo not given)	inactive
CN(C)c1ccc(C2Nc3ccc4ccccc4c3C3=C2C(=O)CC(C)(C)C3)cc1Br (stereo not given)	inactive
O=C1CCCC2=C1C(c1[nH]ncc1Cl)N=C(Nc1nc3ccccc3o1)N2 (stereo not given)	inactive
CCn1c(-c2nonc2N)nc2cnc(Oc3cccc(NC(=O)c4ccc(OCCN5CCOCC5)cc4)c3)cc21	inactive
CC1(C)Cc2c(-c3ccccc3)c(-c3ccc(Cl)cc3)c(CC(=O)O)n2C1	inactive
Cn1c(=O)c(F)c(Nc2ccc(I)cc2F)c2c(=O)n(C[C@@H](O)CO)cnc21	20.9 µM (active)

SMILES	Potency
O=C(O)[C@@H](c1ccc(OCc2ccc3ccccc3n2)cc1)C1CCCC1	inactive
CO[C@@H]1[C@H](N(C)C(=O)c2ccccc2)C[C@H]2O[C@]1(C)n1c3ccccc3c3c4c(c5c6ccccc6n2c5c31)C(=O)NC4	1.32 µM (active)
CNC(=O)c1ccc(N2C(=S)N(c3ccc(C#N)c(C(F)(F)F)c3)C(=O)C2(C)C)cc1F	inactive
O=C1CCc2cc(OCCCCc3nnnn3C3CCCCC3)ccc2N1	inactive
O=C(C1CC1)N1CC[C@@H](Cn2c(-c3ccc(-c4ccc5occc5c4)cc3)nc3cnccc32)C1	inactive
CCCCNc1cc(C(=O)O)cc(S(N)(=O)=O)c1Oc1ccccc1	inactive
CC(C=CC1=C(C)CCCC1(C)C)=CC=CC(C)=CC(=O)O	inactive
COc1ccc(-c2ccc3c(N4CCOC[C@H]4C)nc(N4CCOC[C@H]4C)nc3n2)cc1CO	0.132 µM (active)
NC(=O)c1ccc(-c2nc(-c3ccc4c(c3)OCO4)c(-c3ccccn3)[nH]2)cc1	inactive
O=c1[nH]cnc2[nH]ncc12	inactive
COc1ccc(-c2c(-c3ccc(O)cc3O)n[nH]c2C)cc1	inactive
Cc1ccccc1C(OCCN(C)C)c1ccccc1 (stereo not given)	inactive
CCOc1cc(C(=O)Nc2ccc(Cl)c(-c3nc4ccccc4[nH]3)c2)cc(OCC)c1OCC	inactive
O=C(Nc1cccnc1)N1CCC(Cc2cccc(Oc3ccc(C(F)(F)F)cn3)c2)CC1	inactive
N=c1nc(N2CCCCC2)cc(N)n1O	inactive
CCN(CC)CCCC(C)Nc1ccnc2cc(Cl)ccc12 (stereo not given)	inactive
CCc1cc(Nc2nccc(-c3c(-c4ccc(OC)c(C(=O)Nc5c(F)cccc5F)c4)nc4ccccn34)n2)c(OC)cc1N1CCC(N2CCN(S(C)(=O)=O)CC2)CC1	inactive
NCCc1ccc(O)c(O)c1	inactive
CCOC(=O)N[C@@H]1CC[C@@H]2[C@@H](C1)C[C@H]1C(=O)O[C@H](C)[C@H]1[C@@H]2C=Cc1ccc(-c2cccc(F)c2)cn1	inactive
O=c1n(CCCN2CCN(c3cccc(Cl)c3)CC2)nc2ccccn12	inactive
